In PubChem BioAssay AID493216 (National Center for Advancing Translational Sciences (NCATS), 2011) one finds Potency data, which are given here for 11 compounds.

Structures are written as SMILES. Active and inactive are the calls of the source. The call rests on the fitted dose curve.

Sequence of Polyunsaturated fatty acid lipoxygenase ALOX12 (Homo sapiens) (P18054 whole entry, looked up): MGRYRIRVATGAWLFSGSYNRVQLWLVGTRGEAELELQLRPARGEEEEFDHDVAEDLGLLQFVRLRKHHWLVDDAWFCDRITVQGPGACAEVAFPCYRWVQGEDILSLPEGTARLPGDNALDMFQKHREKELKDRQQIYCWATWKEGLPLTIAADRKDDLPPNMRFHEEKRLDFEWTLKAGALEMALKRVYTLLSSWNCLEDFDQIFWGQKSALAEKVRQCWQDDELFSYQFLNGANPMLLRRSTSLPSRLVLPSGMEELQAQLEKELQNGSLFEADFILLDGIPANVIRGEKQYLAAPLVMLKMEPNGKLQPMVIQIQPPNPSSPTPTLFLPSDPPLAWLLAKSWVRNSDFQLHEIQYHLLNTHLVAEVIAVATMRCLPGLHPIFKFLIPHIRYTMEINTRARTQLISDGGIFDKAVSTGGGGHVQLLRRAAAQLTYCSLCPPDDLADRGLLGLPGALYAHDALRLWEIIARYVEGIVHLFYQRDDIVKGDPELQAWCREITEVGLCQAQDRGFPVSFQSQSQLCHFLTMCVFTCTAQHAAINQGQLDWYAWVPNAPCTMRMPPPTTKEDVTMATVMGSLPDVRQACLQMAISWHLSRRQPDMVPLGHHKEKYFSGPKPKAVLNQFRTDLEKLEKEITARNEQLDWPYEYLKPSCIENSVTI

The assay has as its target Polyunsaturated fatty acid lipoxygenase ALOX12 (Homo sapiens) (UniProt P18054). Briefly: Inhibitors of 12-hLO (12-human lipoxygenase): Cuvette-Based Hit Assay for Validation of Followup Compounds. The settings on record: purified 12-hLO, cuvette absorbance 234 nm. Here is the method:
The enzyme activity of 12-hLO was determined by a direct measurement of product formation by monitoring the absorbance at 234 nm in a 2 mL cuvette. IC50 values of inhibitors were obtained by measuring the enzymatic rate at a variety of concentrations (Carroll et al, Segraves et al). This assay was used to validate actives or inconclusive putative inhibitors identified in the primary screen (see related BioAssay AIDs). Assay Provider: Holman, T.R., University of California, Santa Cruz Screening Center PI: Austin, Christopher P. Screening Center: NIH Chemical Genomics Center
For control experiments, 2 mL of substrate buffer (10 uM arachidonic acid / 25 mM HEPES / 0.01% (v/v) Triton X-100, pH 8.0) was aliquoted in a cuvette with a magnetic stir bar. After equilibrium was ensured, an aliquot of inhibitor solvent was added (DMSO), and equilibrium was once again assured. The reaction was started by adding enzyme to the cuvette and the reaction was followed until completed. The inhibition experiments were performed as above, except the actual inhibitory compound was added instead of vehicle. To achieve an IC50, typically 5 concentrations of the inhibitor were studied. If the inhibitor concentration was constant, then five different reaction volumes were used. Step \ Parameter \ Value \ Description 1; UV-Vis; 234 nm; Equilibration 2; Reagent; 2 mL; Substrate buffer 3; UV-Vis; 234 nm; Equilibration 4; Reagent; varies; Compound 5; UV-Vis; 234 nm; Equilibration 6; Reagent; 50-200 nM; Enzyme 12-hLO 7; UV-Vis; 234 nm; Enzymatic reaction Step \ Notes 1; Blank cuvette to air. 2; 10 uM AA, 25 mM HEPES, 0.01% Triton X-100, pH 8. 3; No change in absorbance ensured. 4; Compound vehicle or compound in various concentrations depending on potency. 5; No change in absorbance ensured. 6; Enzyme concentration to achieve reaction rate between 0.02 and 0.04 AU/s. 7; Enzymatic reaction visualized until completion.
As to `Oc1ccc(C2=Nn3c(nnc3-c3ccco3)SC2)cc1O`, the Potency was 33.3 µM (active).

As for `CCc1ccc(S(=O)(=O)/N=C2/C=C(Sc3ncn[nH]3)C(=O)c3ccccc32)cc1`, the Potency is 23.2 µM (active).

Regarding `Cc1ccc(S(=O)(=O)Nc2nc(C)c(NC(=O)Nc3ccc(Cl)cc3Cl)s2)cc1`, the Potency is 2.35 µM (active).

On to `O=C(Nc1nnc(C2=COCCO2)o1)c1ccc(Cl)cc1`, for which the Potency was 7.14 µM (active).

For the compound `COc1ccc(-c2n[nH]c(C(F)(F)F)c2-c2cc3ccccc3o2)c(O)c1`, the Potency was 21 µM (active).

`Cc1ccc(S(=O)(=O)Nc2ccc(NC(=O)Nc3cccc(C(F)(F)F)c3)cc2)cc1`: the Potency is 35 µM (active).

With `O=C(Nc1nnc(-c2ccccn2)o1)c1ccc(Br)cc1`, the Potency was 3.26 µM (active).

For `CSc1ccc(S(=O)(=O)Nc2ccc(S(=O)(=O)Nc3ccc(C)cc3)cc2)cc1`, the Potency is 21.1 µM (active).

`Oc1ccc(-c2csc(-c3ccccc3)n2)cc1O`: the Potency was 0.94 µM (active).

For the compound `Cc1[nH]nc(-c2ccc(O)cc2O)c1-c1ccc(Cl)cc1`, the Potency was 19 µM (active).

In the case of `O=C(Nc1nnc(-c2ccc(Cl)cc2)o1)c1ccccc1Br`, the Potency is 18.3 µM (active).
